# Compound activity as filed in PubChem.
# An excerpt weighted towards active compounds, which were near 12% of everything screened.
# HP1b chromo inh = HTS for Inhibitors of HP1-beta Chromodomain Interactions with Methylated Histone Tails. AID 540317, 2011. Potency, µM (highest dose often 114 µM), for the others: at the top dose activity change, negative = inhibition, usual class: inhibitors. AlphaScreen HP1-beta / biotin-H3K9me3 peptide binding. Chromobox protein homolog 1 (Homo sapiens), P83916. hit rate 0.56% among 390,000; note: potency is the fitted concentration of half-maximal effect; nearly all actives have a fitted effect of over 70% in size
# Target sequence (P83916 whole entry, looked up): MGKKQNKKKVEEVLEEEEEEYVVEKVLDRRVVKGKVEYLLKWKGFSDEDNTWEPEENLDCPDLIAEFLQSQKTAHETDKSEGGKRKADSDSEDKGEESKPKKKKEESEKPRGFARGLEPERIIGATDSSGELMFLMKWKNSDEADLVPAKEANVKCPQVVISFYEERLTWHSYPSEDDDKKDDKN
#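 HP1-beta protein (50 nM final) preincubated 30 min at room temperature with biotinylated H3(1-18)K9me3 peptide (50 nM) in PBS pH 7.4, 0.01% Tween-20, then compound added for 30 min. AlphaScreen streptavidin donor/nickel chelate acceptor beads (10 ug/mL final), 30 min dark, luminescence read.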
# PI5P4K alpha inh = qHTS for Inhibitors of phosphatidylinositol 5-phosphate 4-kinase (PI5P4K) | Phosphatidylinositol 5-phosphate 4-kinase type-2 alpha (Homo sapiens), P48426 | PI5P4Kalpha enzyme, ADP-Glo luminescence, 60 min; stronger effect = lower value | max response, % | hit rate 1.2% among 330,000 | AID 652105, 2013; active = max response of -50% or lower; inconclusive = between -30% and -50%; inactive = -30% or higher; note: value at the top dose of about 77 µM; % is set by controls: 0 for no effect and ±100 for the full control effect
# Target sequence (P48426 whole entry, looked up): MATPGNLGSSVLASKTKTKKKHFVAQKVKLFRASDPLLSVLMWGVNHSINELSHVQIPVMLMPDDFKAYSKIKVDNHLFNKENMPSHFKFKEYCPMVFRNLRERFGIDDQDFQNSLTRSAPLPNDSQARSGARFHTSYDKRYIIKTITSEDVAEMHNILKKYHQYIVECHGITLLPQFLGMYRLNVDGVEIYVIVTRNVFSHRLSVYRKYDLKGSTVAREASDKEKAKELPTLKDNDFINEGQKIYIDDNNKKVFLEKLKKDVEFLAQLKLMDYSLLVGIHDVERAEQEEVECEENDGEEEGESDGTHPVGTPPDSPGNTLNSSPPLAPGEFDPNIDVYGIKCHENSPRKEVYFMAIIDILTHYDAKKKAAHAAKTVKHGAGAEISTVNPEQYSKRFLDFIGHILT
#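 Enzyme plus substrate dispensed, test compounds pinned in, then ATP (5 microM final) added. After 60 min at RT, ADP-Glo reagent 1 for 45 min and reagent 2 for 30 min preceded luminescence imaging.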
# G9a inh = qHTS Assay for Inhibitors of Histone Lysine Methyltransferase G9a. G9a H3K9 monomethylation, AlphaScreen, 2 h. AID 504332, 2011. Potency, µM (titrated, usually from 102 µM), for the others: top-dose activity, negative = inhibition, hits mostly inhibitors. Histone-lysine N-methyltransferase EHMT2 (Homo sapiens), Q96KQ7. hit rate 8.8% among 350,000; note: potency is the fitted concentration of half-maximal effect; % is set by controls: 0 for no effect and ±100 for the full control effect; nearly all actives have a fitted effect of over 75% in size
#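 Quantitative HTS format: methyltransferase activity on a biotin-tagged H3K9 peptide is measured by AlphaScreen, using a rabbit anti-monomethyl-H3K9 antibody with streptavidin donor and anti-IgG acceptor beads. Final levels are 20 nM enzyme, 500 nM peptide, 20 uM SAM; 2 h RT.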
# BAZ2B block = qHTS Assay for Inhibitors of BAZ2B; Potency, µM (titrated, usually from 114 µM), inactives show at the top dose activity change, negative = inhibition, actives largely listed as inhibitors; AlphaScreen BAZ2B-H3K14Ac peptide displacement; AID 504333, 2011; hit rate 4.4% among 360,000; Bromodomain adjacent to zinc finger domain protein 2B (Homo sapiens), Q9UIF8; note: potency is the fitted concentration of half-maximal effect; % is set by controls: 0 for no effect and ±100 for the full control effect; nearly all actives have a fitted effect of over 60% in size
#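 AlphaScreen displacement: compounds (up to 110uM) incubated 30 min at room temperature with a preformed 50 nM BAZ2B/50 nM biotinylated H3K14Ac peptide complex in PBS pH 7.4 with Tween-20. Donor and acceptor beads at 10 ug/mL final added, 20 min light-protected before reading.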
# JMJD2A Tudor inh = qHTS Assay for Inhibitors of JMJD2A-Tudor Domain; hit rate 4.4% among 390,000; AlphaScreen JMJD2A-Tudor / H3K4me3 peptide binding; AID 504339, 2011; Potency, µM (doses to about 114 µM), for inactives: at the highest dose activity change, negative = inhibition, usual class: inhibitors; note: potency is the fitted concentration of half-maximal effect; % is set by controls: 0 for no effect and ±100 for the full control effect; nearly all actives have a fitted effect of over 50% in size
# PLK1 PBD block = qHTS for Inhibitors of PLK1-PDB (polo-like kinase 1 - polo-box domain): Primary Screen; hit rate 2.8% among 360,000; Plk1 PBD binding of FITC phosphopeptide, fluorescence polarization; Serine/threonine-protein kinase PLK1 (Homo sapiens), P53350; Potency, µM, for inactives: max response, negative = inhibition, hits mostly inhibitors; note: potency is the fitted concentration of half-maximal effect; series mostly up to about 57 µM; % is set by controls: 0 for no effect and ±100 for the full control effect; nearly all actives have a fitted effect of over 65% in size
# * hit, by the source's call; ? = inconclusive; . = not tested or not shown; [ ] = dose if it differs, or a comment. Unless noted, calls come from the whole dose curve; as a rule, active = well fitted curve in the direction sought with a large enough effect; inconclusive = small, poorly fitted or top-dose-only effect, or another doubt; inactive = no such curve, though single readings can be large; an effect the other way counts as inactive or inconclusive.
SMILES,HP1b chromo inh,PI5P4K alpha inh,G9a inh,BAZ2B block,JMJD2A Tudor inh,PLK1 PBD block
CC1CCC(C(C)C)C(OC(=O)COC(=O)c2cc(O)ccc2N)C1 (stereo not drawn),16%,9,10µM*,?,?,-1%
O=C(NCNC(=O)c1ccccc1)c1ccccc1,3%,.,-2%[59 µM],8%,-10%,-14%
CCOC(=O)c1c(NC(=O)c2cccs2)sc(C(=O)N2CCOCC2)c1C,8%,-3,.,.,-3%,-13%
COc1ccc(OC)c(NC(=O)c2cn(C)c(=O)c3cc(OC)c(OC)cc23)c1,8%,3,40µM*,-36%,-16%,2%
Cc1ccccc1CSc1nnc(-c2ccco2)n1Cc1ccco1,-9%,.,23%[0.501 µM],50µM*,?,-7%
CCn1nccc1NC(=O)c1csc([C@@H]2C[C@H](O)[C@@H](CO)O2)n1,.,0,.,.,.,-9%
COc1ccccc1OC(C)C(=O)Nc1ccc2c(c1)OCCO2 (stereo not drawn),-14%,-4,32µM*,-4%,-18%,1%
CCc1ccc2occ(CC(=O)Nc3c(C(=O)c4ccccc4)oc4ccccc34)c2c1,58%,.,13%[59 µM],16%,47%,.
O=C(CC(=O)NC1CCCCC1)N/N=C/c1ccccc1[N+](=O)[O-],21%,-7,45µM*,4%,2%,-1%
O=C1c2cccc(NCCNCCO)c2C(=O)c2cccc(NCCNCCO)c21,?,-17,.,.,35µM*,-9%
O=C(CCNC(=O)c1ccc(Cl)cc1)NNC(=O)c1ccc(F)cc1,17%,2,5%,7%,-16%,1%
CCOc1ccc(OCCC(=O)OCC(=O)N2CCN(S(=O)(=O)c3ccc(C)cc3)CC2)cc1,33%,0,56µM*,-21%,-14%,-6%
O=C1CCSC2(C(=O)N(Cc3ccc(F)cc3)c3ccccc32)N1c1ccc(Cl)cc1 (stereo not drawn),12%,.,?,-16%[57.1 µM],-32%,.
COc1ccc(N2CCN(Cc3cc(=O)oc4cc(-c5ccccc5)c(O)cc34)CC2)cc1,9%,7,-14%[59 µM],13%,-24%,-5%
O=C(O)c1ccc(N/N=C/c2cccc(F)c2)cc1,22%,-9,?,5%,-26%,-3%
CCOC(=O)C1(CCOC)CCN(Cc2ccncc2)CC1,29%,2,50µM*,-3%,-13%,-10%
COc1ccc(/C=C/C(=O)c2ccccn2)cc1,5%,-17,40µM*,?,-25%,-12%
C=CCn1c(C)cc(C(=O)Cn2ncc(Cl)c(Cl)c2=O)c1C,-3%,-72*,4%[59 µM],?,-28%,-22%
CCOC(=O)C1CCCN(Cc2cccc(Cl)c2)C1 (stereo not drawn),?,.,8.9µM*,?,2.8µM*,0%
CCOC(=O)CC(NC(=O)c1cc2cc(Cl)cc(Cl)c2oc1=O)c1cccc([N+](=O)[O-])c1 (stereo not drawn),-2%,1,17%,3%,-27%,2%
CCOc1ccc(C2/C(=C(/O)c3ccc4c(c3)CC(C)O4)C(=O)C(=O)N2CC2CCCO2)cc1 (stereo not drawn),12%,-1,?,?,-9%,-1%
COc1cc2c(cc1OC)C(C)N(C(=O)C(NC(=O)c1ccccc1)C(C)C)CC2 (stereo not drawn),-37%,-1,10%,1%,-15%,-3%
CCOC(=O)CNC(=O)Cn1cnc2c(nnn2-c2cccc(OC)c2)c1=O,30%,1,2%,6%,-5%,-8%
CC1(C)CC(=O)c2c(oc3cc(O)c(O)cc23)C1,-32%,-24,3.5µM*,-37%,14µM*,-7%
O=c1cccc(-c2cccc3ccccc23)o1,.,-21,.,.,.,-15%
SMILES,HP1b chromo inh,PI5P4K alpha inh,G9a inh,BAZ2B block,JMJD2A Tudor inh,PLK1 PBD block
Cc1ccc(N(C(C)C(=O)Nc2ccc3c(c2)OCO3)S(C)(=O)=O)cc1 (stereo not drawn),-26%,?,-33%[59 µM],-30%,?,3µM*
CCN(C(=O)COC(=O)c1ccc([N+](=O)[O-])o1)C1CCCCC1,15%,-4,.,.,-21%,-19%
CC1=C(C(=O)Nc2ccccc2)C(CC(C)C)n2nc(SCc3ccccc3C)nc2N1 (stereo not drawn),18%,.,?,-18%,-15%,.
CCn1c(SCC(N)=O)nnc1-c1ccco1,12%,3,9%,10%,-7%,-3%
CSCC[C@H](NC(=O)Cc1c(C)c2cc3c4c(oc3cc2oc1=O)CCCC4)C(=O)O,32%,2,45µM*,-10%,-19%,-23%
C=C(C)CCC(C)N1CCC(n2nccc2NC(=O)CCCc2ccccc2)CC1 (stereo not drawn),14%,0,79µM*,-15%,-13%,-21%
CCOc1ccc(-c2cn3c(n2)sc2cc(C(=O)NCCc4ccc(OC)c(OC)c4)ccc23)cc1,43%,.,2%[59 µM],0%,4%,.
Cc1ccc(-c2csc3nc(CN(C)Cc4ccccc4)[nH]c(=O)c23)cc1,66%,-6,?,.,-18%,1%
COc1ccc(CCNC(=O)/C(C#N)=C/c2ccc(OCC(=O)NCC3CCCO3)cc2)cc1OC (stereo not drawn),29%,2,8%[0.501 µM],0%,-22%[57.1 µM],-22%
COc1ccc(-c2onc(C)c2C)cc1S(=O)(=O)NCC1CCN(Cc2cc(C)ccc2C)CC1,-1%,.,-33%[59 µM],?,?,.
CCCCC(=O)Nc1ncc(S(=O)(=O)c2ccc([N+](=O)[O-])cc2)s1,39%,3,.,-6%,-12%,-10%
CCOC(=O)N1CCC(NC(=O)c2ccc3c(c2)N(Cc2ccc(Cl)cc2)C(=O)c2ccccc2S3=O)CC1 (stereo not drawn),26%,.,-3%[59 µM],-15%,-7%,.
O=C(Cn1cnc(S(=O)(=O)N2CCCC2)c1)Nc1ccc(OC(F)(F)F)cc1,68%,0,6%[59 µM],-8%,-19%,-7%
Cc1ccc(C(C[N+](=O)[O-])c2c(N)n(C)c(=O)n(C)c2=O)cc1 (stereo not drawn),72%,10,?,-27%,-9%,-17%
COc1cc(NS(=O)(=O)c2cccc3nsnc23)cc(OC)c1,-10%,.,2µM*,56µM*,45µM*,-10%
CC(=O)c1cccc(NC(=O)C2CCCN(c3nnc(-n4cccc4)s3)C2)c1 (stereo not drawn),12%,.,-6%[59 µM],-3%[57.1 µM],-11%,.
O=C1CC(N2CCN(C3CC(=O)N(CCc4ccccc4)C3=O)CC2)C(=O)N1CCc1ccccc1 (stereo not drawn),25%,.,-21%,-2%,-18%,-3%
CCn1nnc2cc(C(=O)Nc3cccc(Cl)c3C)ccc21,21%,.,-11%[59 µM],-1%,20%,.
Cc1sc(NC(=O)CCC(=O)O)c(C(N)=O)c1-c1ccccc1,?,-28,10µM*,-1%,?,13µM*
COc1cc(C(N)=O)cc(Br)c1OC,23%,1,?,7%,3%,2%
Cc1ccc(CCNC(=O)C2CCCN(S(=O)(=O)c3c(C)nn(C)c3C)C2)cc1 (stereo not drawn),9%,-2,6%,-4%,?,27µM*
